Measurements taken from PubChem BioAssay AID1159580 (chemical genetic matrix, 2015).
The whole screen tested about 5,500 compounds, of which about 2,000 (36%) were called active. About 18% were inconclusive and are not listed. Rule as the data show it: active = normalized growth mostly below about 0.91 (no sharp cut-off); inconclusive = no clear call, values can overlap the other calls; inactive = mostly above about 0.92. The list shows a part of the results.

Experiment: chemical genetic growth profiling, strain panel (AID 1159580);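 also: tested at 20 µM; growth read once vehicle control cultures reached saturation at 30 °C; 1 = growth at the plate median or of vehicle wells; lower values mean less growth of the strain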
Settings: S. cerevisiae deletion strains, growth OD
[1] = locus YAR019C, strain CDC15, hits give low values
[2] = locus YBL105C, strain PKC1, hits give low values
[3] = locus YBR135W, strain CKS1, hits give low values
[4] = locus YBR136W, strain MEC1, hits give low values
[5] = locus YBR160W, strain CDC28, hits give low values
[6] = locus YDL017W, strain CDC7, hits give low values
[7] = locus YDL028C, strain MPS1, hits give low values
[8] = locus YDL101C, strain DUN1, hits give low values
[9] = locus YDL108W, strain KIN28, hits give low values
[10] = locus YDL132W, strain cdc53, hits give low values
[11] = locus YDL214C, strain PRR2, hits give low values
[12] = locus YDR052C, strain DBF4, hits give low values
[13] = locus YDR054C, strain cdc34, hits give low values
[14] = locus YDR226W, strain ADK1, hits give low values
[15] = locus YDR477W, strain SNF1, hits give low values
[16] = locus YER123W, strain YCK3, hits give low values
[17] = locus YER133W, strain GLC7, hits give low values
[18] = locus YFL009W, strain cdc4, hits give low values
[19] = locus YFL029C, strain CAK1, hits give low values
[20] = locus YFR003C, strain YPI1, hits give low values
[21] = locus YFR019W, strain FAB1, hits give low values
[22] = locus YFR028C, strain CDC14, hits give low values
[23] = locus YGR040W, strain KSS1, hits give low values
[24] = locus YGR052W, strain FMP48, hits give low values
[25] = locus YGR092W, strain DBF2, hits give low values
[26] = locus YHR030C, strain SLT2, hits give low values
[27] = locus YHR079C, strain IRE1, hits give low values
[28] = locus YHR082C, strain KSP1, hits give low values
[29] = locus YHR205W, strain SCH9, hits give low values
[30] = locus YIL147C, strain SLN1, hits give low values
[31] = locus YJL095W, strain BCK1, hits give low values
[32] = locus YJL128C, strain PBS2, hits give low values
[33] = locus YJL157C, strain FAR1, hits give low values
[34] = locus YJR016C, strain ILV3, hits give low values
[35] = locus YJR066W, strain TOR1 (second series), hits give low values
[36] = locus YJR066W, strain TOR1, hits give low values
[37] = locus YKL048C, strain ELM1, hits give low values
[38] = locus YKL067W, strain YNK1, hits give low values
[39] = locus YKL101W, strain HSL1, hits give low values
[40] = locus YKL193C, strain SDS22, hits give low values
[41] = locus YKL203C, strain TOR2, hits give low values
[42] = locus YLR113W, strain HOG1, hits give low values
[43] = locus YLR133W, strain CKI1, hits give low values
[44] = locus YLR403W, strain SFP1, hits give low values
[45] = locus YML070W, strain DAK1, hits give low values
[46] = locus YMR001C, strain CDC5, hits give low values
[47] = locus YMR205C, strain PFK2 (second series), hits give low values
[48] = locus YMR277W, strain FCP1, hits give low values
[49] = locus YNL006W, strain LST8, hits give low values
[50] = locus YNL020C, strain ARK1, hits give low values
[51] = locus YNL161W, strain CBK1, hits give low values
[52] = locus YNL183C, strain NPR1, hits give low values
[53] = locus YNL207W, strain RIO2, hits give low values
[54] = locus YNL222W, strain SSU72, hits give low values
[55] = locus YNL307C, strain MCK1 (second series), hits give low values
[56] = locus YOL078W, strain AVO1, hits give low values
[57] = locus YOL136C, strain PFK27, hits give low values
[58] = locus YOR061W, strain CKA2, hits give low values
[59] = locus YOR119C, strain RIO1, hits give low values
[60] = locus YOR231W, strain MKK1, hits give low values
[61] = locus YOR329C, strain SCD5, hits give low values
[62] = locus YPL031C, strain PHO85, hits give low values
[63] = locus YPL153C, strain RAD53, hits give low values
[64] = locus YPL204W, strain HRR25, hits give low values
[65] = locus YPL209C, strain IPL1, hits give low values
[66] = locus YPL256C, strain CLN2, hits give low values
[67] = locus YPR025C, strain CCL1, hits give low values
[68] = locus YPR106W, strain ISR1, hits give low values
[69] = locus YPR111W, strain DBF20, hits give low values
[70] = strain NNK1, hits give low values
[71] = strain TSCII, hits give low values

Measured: normalized growth

Nc1ccccc1C(=O)N/N=C\c1cc(Cl)cc(Cl)c1O
active: [16] 0.435 | [24] 0.325 | [25] 0.13 | [26] 0.657 | [27] 0.485 | [29] 0.564 | [31] 0.425 | [33] 0.685 | [35] 0.404 | [37] 0.579 | [38] 0.649 | [39] 0.301 | [41] 0.65 | [42] 0.434 | [43] 0.586 | [45] 0.494 | [47] 0.527 | [50] 0.516 | [52] 0.43 | [55] 0.27 | [57] 0.588 | [58] 0.491 | [59] 0.696 | [60] 0.393 | [63] 0.583 | [64] 0.655 | [66] 0.456
inactive: [1] 0.968 | [2] 0.958 | [3] 0.97 | [4] 0.962 | [5] 0.968 | [6] 0.963 | [7] 0.964 | [8] 0.97 | [9] 0.965 | [10] 0.954 | [11] 0.758 | [12] 0.959 | [13] 0.955 | [14] 0.957 | [15] 0.694 | [17] 0.76 | [18] 0.949 | [19] 0.966 | [20] 0.962 | [21] 0.838 | [22] 0.948 | [23] 0.777 | [28] 0.682 | [30] 0.963 | [32] 0.972 | [34] 0.976 | [36] 0.546 | [40] 0.967 | [44] 0.669 | [46] 0.956 | [48] 0.958 | [49] 0.967 | [51] 0.967 | [53] 0.948 | [54] 0.967 | [56] 0.969 | [61] 0.97 | [62] 0.688 | [65] 0.969 | [67] 0.967 | [68] 0.96 | [69] 0.946 | [70] 0.939 | [71] 0.962

CC(C)(C)c1ccc(C(=O)N/N=C\c2cc(Cl)cc(Cl)c2O)cc1
active: locus YAL013W, strain DEP1, hits give low values 0.909 | locus YBR229C, strain ROT2, hits give low values 0.832 | locus YCL061C, strain MRC1, hits give low values 0.818 | [8] 0.852 | locus YEL061C, strain CIN8, hits give low values 0.624 | locus YGR078C, strain PAC10, hits give low values 0.847 | [26] 0.452 | locus YHR087W, strain rtc3, hits give low values 0.872 | locus YJR043C, strain POL32, hits give low values 0.876 | locus YKL190W, strain CNB1, hits give low values 0.316 | locus YLR039C, strain RIC1, hits give low values 0.165 | locus YLR085C, strain ARP6, hits give low values 0.285 | locus YLR262C, strain YPT6, hits give low values 0.182 | locus YML094W, strain GIM5, hits give low values 0.645 | locus YMR219W, strain ESC1, hits give low values 0.83 | locus YNL128W, strain TEP1, hits give low values 0.377 | locus YNL153C, strain GIM3, hits give low values 0.826 | locus YNL298W, strain CLA4 (second series), hits give low values 0.642 | locus YNR030W, strain Alg12, hits give low values 0.617 | locus YPL241C, strain CIN2, hits give low values 0.428
inactive: locus YDR150W, strain NUM1, hits give low values 1.19 | locus YJR075W, strain HOC1, hits give low values 0.996 | locus YLR058C, strain SHM2 (second series), hits give low values 0.97 | locus YMR263W, strain SAP30, hits give low values 0.893 | locus YNL322C, strain KRE1, hits give low values 0.998 | locus YPL055C, strain LGE1, hits give low values 0.858 | locus YPR135W, strain CTF4, hits give low values 0.69

O=C(N/N=C\c1cc(Cl)cc(Cl)c1O)c1ccccc1Oc1ccccc1
inactive: [1] 0.965 | [2] 0.967 | [3] 0.981 | [4] 0.964 | [5] 0.974 | [6] 0.975 | [7] 0.963 | [8] 0.981 | [9] 0.958 | [10] 0.955 | [11] 0.933 | [12] 0.97 | [13] 0.96 | [14] 0.966 | [15] 0.945 | [16] 0.882 | [17] 0.949 | [18] 0.958 | [19] 0.953 | [20] 0.961 | [21] 0.946 | [22] 0.962 | [23] 0.934 | [24] 0.929 | [25] 0.885 | [26] 0.855 | [27] 0.917 | [28] 0.916 | [29] 0.844 | [30] 0.967 | [31] 0.871 | [32] 0.921 | [33] 0.939 | [34] 0.974 | [35] 0.939 | [36] 0.933 | [37] 0.895 | [38] 0.901 | [39] 0.89 | [40] 0.965 | [41] 0.969 | [43] 0.926 | [44] 0.925 | [45] 0.891 | [46] 0.961 | [47] 0.913 | [48] 0.971 | [49] 0.982 | [50] 0.906 | [51] 0.971 | [52] 0.88 | [53] 0.945 | [54] 0.971 | [55] 0.906 | [56] 0.975 | [57] 0.913 | [58] 0.905 | [59] 0.922 | [60] 0.91 | [61] 0.976 | [62] 0.938 | [63] 0.924 | [64] 0.919 | [65] 0.982 | [67] 0.966 | [68] 0.968 | [69] 0.952 | [70] 0.959 | [71] 0.967
active: [42] 0.722 | [66] 0.818
